Source: PubChem BioAssay (Bradner/Qi Labs at DFCI)
Only a selection was taken, and hits are over-represented in it overall.
CBX7 inh – CBX7 inhibition, primary AlphaScreen; O95931; AlphaScreen His6-CBX7 / biotin-H3K27me3 peptide binding; hits give low values; normalised signal (fraction of DMSO) (concentration not given with the values); actives 1.1% (n = 66,000); AID 1224903; in the data active = normalised signal below about 0.5
Target sequence (O95931 whole entry, looked up): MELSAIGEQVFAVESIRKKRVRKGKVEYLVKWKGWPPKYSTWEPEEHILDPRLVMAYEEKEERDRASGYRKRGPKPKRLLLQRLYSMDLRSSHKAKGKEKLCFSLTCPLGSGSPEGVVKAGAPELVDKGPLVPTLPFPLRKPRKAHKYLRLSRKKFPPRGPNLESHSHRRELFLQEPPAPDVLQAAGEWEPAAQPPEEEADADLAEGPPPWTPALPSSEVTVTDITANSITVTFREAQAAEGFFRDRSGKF
The depositor's hits bear a star; ! = repeats disagree.

`O=C(CC(C(=O)N1CCc2ccccc21)n1ccnc1)NCCCN1CCOCC1` (stereo not given) gave CBX7 inh 0.99.
For Cc1nc(C)c(-c2csc(Nc3ccc(N(C)C)cc3)n2)s1 the results were CBX7 inh 0.054*.
COc1ccc(S(=O)(=O)NCCc2c(C)[nH]c3ccc(C)cc23)cc1OC was read as CBX7 inh 0.63.
Screening COc1ccc(CCC(=O)Nc2ccc(-c3noc(-c4ccccc4Br)n3)cc2)cc1 returned CBX7 inh 1.
`COc1cc2c(c(OC)c1)C(c1cccc(Cl)c1Cl)CC(=O)N2` (stereo not given) gave CBX7 inh 0.98.
`COC(=O)c1ccc(N2C(=O)CC(NCCN3CCOCC3)C2=O)cc1` (stereo not given) gave CBX7 inh 0.92.
For COc1ccc(CCNC(=O)c2csc3c2CCCC3)c(OC)c1 the results were CBX7 inh 1.1.
`COc1cc(CN2CCN(Cc3ccccc3Br)CC2)cc(OC)c1OC` gave CBX7 inh 1.
`COc1ccc(-c2cc3c(n2-c2ccccc2)CC(C)(C)CC3=O)cc1` gave CBX7 inh 0.79.
Screening CC(=O)Nc1ccc(S(=O)(=O)N2CCN(c3cccc(C)c3)C(C)C2)cc1 (stereo not given) returned CBX7 inh 0.97.
`COCCCNC(=O)c1cnn2c(C)c(Cc3ccccc3Br)c(C)nc12` gave CBX7 inh 1.1.
`CCOc1ccc(-c2nnc(Nc3ccc(O)cc3)c3ccccc23)cc1` gave CBX7 inh 1.
For O=C(CN1CCN(Cc2ccc(F)cc2)C1=O)NCc1ccc2c(c1)OCO2 the results were CBX7 inh 0.78.
For Cc1ccccc1Nc1c(-c2ccc(N3CCOCC3)cc2)nc2ccc(Br)cn12 the results were CBX7 inh 0.76.
Screening COc1cccc(-n2ccnc2SCC(=O)Nc2cc(OC)ccc2OC)c1 returned CBX7 inh 0.81.
`CN(c1ccccc1)S(=O)(=O)c1ccc(C(=O)Nc2nnc(C3CC3)o2)cc1` gave CBX7 inh 0.55.
For O=C(CC1Sc2ccccc2NC1=O)Nc1cc(Cl)cc(Cl)c1 (stereo not given) the results were CBX7 inh 1.
CCCCC(CC)c1nnc(NC(=O)c2ccc(C)cc2)s1 (stereo not given) was read as CBX7 inh 0.96.
Cc1cc(C)n(-c2nc3ccccc3nc2Nc2ccc3c(c2)OCCO3)n1 was read as CBX7 inh 1.9.
Screening CCN(CC)c1ccc(Nc2nc(-c3c(C)nc4ncccn34)cs2)cc1 returned CBX7 inh 0.33*.
For COc1cccc(Oc2cc([N+](=O)[O-])cc3c2C(=O)Nc2ccccc2O3)c1 the results were CBX7 inh 0.76.
`Cc1cccc(NC(=O)CSc2nccn2-c2ccccc2)c1C` gave CBX7 inh 0.77.
Screening CCn1c(=O)cc(OCC(=O)Nc2ccc(F)cc2Cl)c2ccccc21 returned CBX7 inh 0.81.
For Clc1ccc2nc(-c3ccccn3)c(Nc3ccc4c(c3)OCCO4)n2c1 the results were CBX7 inh 0.15*.
COc1ccc(CN2CC(C(=O)NCc3ccc(F)cc3)CC2=O)cc1 (stereo not given) was read as CBX7 inh 1.1.
For COc1ccc(S(=O)(=O)NCCc2c(C)[nH]c3ccc(Br)cc23)cc1C the results were CBX7 inh 0.57.
For N#Cc1nc(COc2ccccc2)oc1N1CCCCC1 the results were CBX7 inh 0.64.
For Cc1ccc(-n2c(-c3ccccc3)cc3c2CC(C)(C)CC3=O)cc1Cl the results were CBX7 inh 0.82.
Screening Cc1ccc(-n2ncc3c(=O)n(-c4ccc(F)c(Cl)c4)c(C)nc32)cc1C returned CBX7 inh 0.89.
For COc1ccc(NC(=O)C(Cc2ccccc2)NS(=O)(=O)c2cccc3cccnc23)cc1 (stereo not given) the results were CBX7 inh 1.
Screening Cc1cc(C)nc(NS(=O)(=O)c2ccc(NC(=O)c3ccc(C(C)(C)C)cc3)cc2)n1 returned CBX7 inh 0.99.
For N#Cc1nc(COc2ccc(Br)cc2)oc1N1CCN(Cc2ccccc2)CC1 the results were CBX7 inh 0.65.
CCOC(=O)c1[nH]cnc1C(=O)Nc1ccccn1 was read as CBX7 inh 0.19*.
Screening Cc1c(C(=O)NC2CCCc3ccccc32)oc2ccc(S(=O)(=O)N(C)C3CCCCC3)cc12 (stereo not given) returned CBX7 inh 0.83.
For CCOc1ccc(Nc2nc(-c3sc(NC(=O)CC)nc3C)cs2)cc1 the results were CBX7 inh 0.43*.
For COC(=O)CC1Oc2ccc(Cl)cc2NC1=O (stereo not given) the results were CBX7 inh 0.96.
`Brc1ccc2[nH]c3c(c2c1)CCCC3NCc1ccccc1` (stereo not given) gave CBX7 inh 1.
`CCc1ccc2oc(-c3cccc(NC(=O)c4ncn[nH]4)c3)nc2c1` gave CBX7 inh 0.013*.
`COc1ccc(N2CCN(c3oc(COc4ccc(F)cc4)nc3C#N)CC2)cc1` gave CBX7 inh 0.55.
For Clc1cc(Br)ccc1OCc1nc(-c2ccncc2)no1 the results were CBX7 inh 1.
`CC(C(=O)NC1CCCC1)C1Sc2ccccc2NC1=O` (stereo not given) gave CBX7 inh 1.
`COc1ccccc1Nc1nc(-c2ccc(C)cc2)nc2ccccc12` gave CBX7 inh 1.4.
`CCOC(=O)N1CCc2c(sc(NCc3cccs3)c2C(=O)Nc2ccc(OC)cc2OC)C1` gave CBX7 inh 0.86.
For Fc1ccc(Nc2c(-c3ccccn3)nc3ccccn23)cc1 the results were CBX7 inh 0.059*.
COc1ccc(NC(=O)C(NS(=O)(=O)c2cccs2)C(C)C)cc1 (stereo not given) was read as CBX7 inh 0.99.
For CCOc1ccc2nc(N3CCCC(C(=O)NCCCN4CCN(CC)CC4)C3)sc2c1 (stereo not given) the results were CBX7 inh 0.44*.
`COc1ccc(-c2nnc(NC(=O)c3ccc(S(=O)(=O)N4CCC(C)CC4)cc3)o2)c(OC)c1` gave CBX7 inh 0.92.
`O=C(Nc1ccc2oc(-c3ccccc3Cl)nc2c1)c1ncn[nH]1` gave CBX7 inh 0.043*.
`COc1ccc(-c2nc(SCC(=O)NC3CCCC3)c(-c3ccc(C)cc3)[nH]2)cc1OC` gave CBX7 inh 0.99.
COC(=O)c1c[nH]n2c(NC3CCCC3)c(-c3cccc(Br)c3)nc12 was read as CBX7 inh 0.73.
For CCCCc1nc2ccccc2c(NC(=O)CN2CCN(C(=O)c3ccco3)CC2)c1CCC the results were CBX7 inh 0.96.
`CC(C)c1ccc(Nc2c3c(nc4ccc(Cl)cc24)CCC3)cc1` gave CBX7 inh 1.1.
Screening COc1ccc(-n2ccnc2SCC(=O)Nc2ccc(C)c(Cl)c2)cc1 returned CBX7 inh 0.47*.
Screening CCN(CC)C(=O)C1CC(c2ccc(F)cc2)=NO1 (stereo not given) returned CBX7 inh 1.
For CCc1ccc2oc(-c3cccc(NC(=O)c4ccc(F)cc4)c3)nc2c1 the results were CBX7 inh 1.
Screening Cc1nnc(Nc2ccc(S(=O)(=O)Nc3nccs3)cc2)c2ccccc12 returned CBX7 inh 0.49*.
Screening CCc1ccc(OCC(=O)Nc2cccc(-c3nc4ncccc4o3)c2)cc1 returned CBX7 inh 0.99.
For CN(C(=O)c1ccc2c(c1)N(Cc1ccc(F)cc1)C(=O)c1ccccc1S2=O)C1CCCCC1 (stereo not given) the results were CBX7 inh 0.92.
Screening COCc1nnc(NC(=O)c2ccc(S(=O)(=O)N(CCC#N)CCC#N)cc2)o1 returned CBX7 inh 0.063*.
Screening Cc1oc(-c2ccccc2F)nc1CN1CCC(C(=O)NC2CCCCC2)CC1 returned CBX7 inh 1.1.
Screening c1ccc(-c2csc(N3CCN(Cc4ccc5c(c4)OCO5)CC3)n2)cc1 returned CBX7 inh 0.96.
